Results: PubChem BioAssay (EPA / NIEHS)
Inconclusive results are not listed. Activity calls are given as the source filed them. How the source made its calls: active means hit-call score of the fitted dose curve at least 0.9, where 1 is the maximum; inconclusive means response in the unintended direction; inactive means score below 0.9.

The compounds below were run against human Tyrosine Protein Kinase Receptor Tie-2 (Tie2), TEK (gene 7010) (UniProt Q02763) (assay: NVS_ENZ_hTie2: NovaScreen (NVS) Enzymatic Assay for human Tyrosine Protein Kinase Receptor Tie-2 (Tie2) (AID 2283225)).
Chain of human Tyrosine Protein Kinase Receptor Tie-2 (Tie2), TEK (gene 7010) (Q02763 whole entry, looked up): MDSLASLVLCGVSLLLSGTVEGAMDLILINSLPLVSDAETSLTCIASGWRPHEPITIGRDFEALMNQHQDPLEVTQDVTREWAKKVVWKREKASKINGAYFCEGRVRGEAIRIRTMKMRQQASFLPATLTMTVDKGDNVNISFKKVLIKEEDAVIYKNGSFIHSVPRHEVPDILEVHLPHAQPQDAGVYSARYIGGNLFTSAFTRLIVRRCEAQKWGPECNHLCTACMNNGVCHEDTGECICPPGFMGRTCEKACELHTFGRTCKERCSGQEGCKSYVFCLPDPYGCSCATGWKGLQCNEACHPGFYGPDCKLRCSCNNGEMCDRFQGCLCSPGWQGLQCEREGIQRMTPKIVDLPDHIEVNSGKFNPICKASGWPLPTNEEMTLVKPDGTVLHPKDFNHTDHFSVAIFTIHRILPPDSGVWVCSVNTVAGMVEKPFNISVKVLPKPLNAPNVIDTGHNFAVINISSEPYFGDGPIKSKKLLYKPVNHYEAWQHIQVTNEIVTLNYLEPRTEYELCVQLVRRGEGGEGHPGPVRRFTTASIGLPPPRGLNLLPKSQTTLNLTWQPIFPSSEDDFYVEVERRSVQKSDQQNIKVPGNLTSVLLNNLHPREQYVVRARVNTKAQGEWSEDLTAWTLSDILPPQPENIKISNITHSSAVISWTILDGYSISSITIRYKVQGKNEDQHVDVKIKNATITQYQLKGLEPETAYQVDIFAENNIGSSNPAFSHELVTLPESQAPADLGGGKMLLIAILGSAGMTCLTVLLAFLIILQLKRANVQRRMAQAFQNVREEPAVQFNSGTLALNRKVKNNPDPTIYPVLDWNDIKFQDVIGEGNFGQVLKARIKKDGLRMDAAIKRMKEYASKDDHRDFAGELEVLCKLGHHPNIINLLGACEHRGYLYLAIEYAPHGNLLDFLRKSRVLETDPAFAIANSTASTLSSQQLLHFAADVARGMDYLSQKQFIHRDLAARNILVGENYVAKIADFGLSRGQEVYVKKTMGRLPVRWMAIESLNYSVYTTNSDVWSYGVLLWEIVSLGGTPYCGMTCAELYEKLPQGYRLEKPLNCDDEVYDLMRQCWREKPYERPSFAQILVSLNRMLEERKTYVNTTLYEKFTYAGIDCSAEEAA
Method in brief: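 Substrate and product were separated by mobility shift and detected by fluorescence after a 1-hour reaction with recombinant Tie2. Chemicals passing a 25 uM single-point screen were titrated to a maximum of 50 uM. Results were normalized to DMSO baseline.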

Structure (SMILES)	outcome
CC1(C)CN=C(NN=C(/C=C/c2ccc(C(F)(F)F)cc2)/C=C/c2ccc(C(F)(F)F)cc2)NC1	inactive
CC(C)(C)OOC(C)(C)C	inactive
O=c1ssc(Cl)c1Cl	inactive
O=P1(N(CCCl)CCCl)NCCCO1 (stereo not drawn)	inactive
CSC(C)(C)C=NO	inactive

The compounds below were run against rabbit Imidazoline 2 Central (I2C), CKB (gene 100009085) (UniProt P00567) (assay: NVS_ENZ_rabI2C: NovaScreen (NVS) Enzymatic Assay for rabbit Imidazoline 2 Central (I2C) (AID 2283228)).
Chain of rabbit Imidazoline 2 Central (I2C), CKB (gene 100009085) (P00567 whole entry, looked up): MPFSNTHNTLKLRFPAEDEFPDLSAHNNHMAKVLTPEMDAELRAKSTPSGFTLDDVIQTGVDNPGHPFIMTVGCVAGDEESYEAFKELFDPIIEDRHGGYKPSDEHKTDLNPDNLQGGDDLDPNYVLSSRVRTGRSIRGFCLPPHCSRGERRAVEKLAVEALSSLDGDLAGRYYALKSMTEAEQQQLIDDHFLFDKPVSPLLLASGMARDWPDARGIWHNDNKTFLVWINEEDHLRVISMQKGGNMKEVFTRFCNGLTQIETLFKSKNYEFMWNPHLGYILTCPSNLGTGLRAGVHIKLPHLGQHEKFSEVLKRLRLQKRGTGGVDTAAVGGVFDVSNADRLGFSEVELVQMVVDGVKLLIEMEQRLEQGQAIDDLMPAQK
Description: NVS_ENZ_rabI2C is a biochemical, single-readout assay that uses extracted gene-proteins from Rabbit brain membranes in a tissue-based cell-free assay. Measurements were taken 1.5 hours after chemical dosing in a 48-well plate.NVS_ENZ_rabI2C is one of one assay component(s) measured or calculated from the NVS_ENZ_rabI2C assay. It is designed to make measurements of enzyme activity, a form of enzyme reporter, as detected with scintillation counting signals by Filter-based radiodetection technology.Data from the assay component NVS_ENZ_rabI2C was analyzed into 1 assay endpoint. This assay endpoint, NVS_ENZ_rabI2C, was analyzed in the positive analysis fitting direction relative to DMSO as the negative control and baseline of activity. Using a type of enzyme reporter, loss-of-signal activity can be used to understand changes in the enzymatic activity as they relate to the gene CKB. Furthermore, this assay endpoint can be referred to as a primary readout, because this assay has produced multiple assay endpoints where this one serves a enzymatic activity function. To generalize the intended target to other relatable targets, this assay endpoint is annotated to the oxidoreductase intended target family, where the subfamily is imidazoline receptor.
Binding assays used specific radioligands (tritiated, iodinated) with non-radioactive competitive displacement ligands in agonist or antagonist protocols (as indicated) and various reference compounds and inhibitors to titrate specific binding to receptors and transporters. Most enzyme assays (CYPs, kinases, phosphatases, proteases, HDACs) used recombinant protein and specific substrates (fluorescence mostly, some colorimetric and radioactive) and inhibitors, followed by a biochemical separation of substrate and product. All assays for the biochemical HTS were initially run in duplicate at a single concentration (10 uM for CYP450 assays and 25 uM for all others). […]

Structure (SMILES)	outcome	AC50
Cc1cccc(N)c1	inactive	
Nc1ccc2ccccc2c1		13.7 µM (active)
Cc1ccc(N)cc1N	inactive	

Each compound was assayed against human Vascular Endothelial Growth Factor Receptor 2 (VEGFR2), KDR (gene 3791) (UniProt P35968) (assay: NVS_ENZ_hVEGFR2: NovaScreen (NVS) Enzymatic Assay for human Vascular Endothelial Growth Factor Receptor 2 (VEGFR2) (AID 2283230)).
Description: NVS_ENZ_hVEGFR2 is a biochemical, single-readout assay that uses extracted gene-proteins in a cell-free assay. Measurements were taken 1 hour after chemical dosing in a 384-well plate.NVS_ENZ_hVEGFR2 is one of one assay component(s) measured or calculated from the NVS_ENZ_hVEGFR2 assay. It is designed to make measurements of enzyme activity, a form of enzyme reporter, as detected with fluorescence intensity signals by Fluorescence and electrophoretic mobility shift technology.Data from the assay component NVS_ENZ_hVEGFR2 was analyzed into 1 assay endpoint. This assay endpoint, NVS_ENZ_hVEGFR2, was analyzed in the positive analysis fitting direction relative to DMSO as the negative control and baseline of activity. Using a type of enzyme reporter, loss-of-signal activity can be used to understand changes in the enzymatic activity as they relate to the gene KDR. Furthermore, this assay endpoint can be referred to as a primary readout, because this assay has produced multiple assay endpoints where this one serves a enzymatic activity function. To generalize the intended target to other relatable targets, this assay endpoint is annotated to the kinase intended target family, where the subfamily is receptor tyrosine kinase.
(§1) Binding assays used specific radioligands (tritiated, iodinated) with non-radioactive competitive displacement ligands in agonist or antagonist protocols (as indicated) and various reference compounds and inhibitors to titrate specific binding to receptors and transporters. Most enzyme assays (CYPs, kinases, phosphatases, proteases, HDACs) used recombinant protein and specific substrates (fluorescence mostly, some colorimetric and radioactive) and inhibitors, followed by a biochemical separation of substrate and product. All assays for the biochemical HTS were initially run in duplicate at a single concentration (10 uM for CYP450 assays and 25 uM for all others). Assay-chemical combinations meeting a pre-defined threshold (e.g., 30% inhibition and other criteria defined below) were then run in singleton concentration-response format with maximum concentration of 20 uM for CYPs and 50 uM for all others. Each assay was run with positive and negative controls, and concurrent controls on every plate. The follow-up (secondary) screen tested active chemical-pairs in concentration series, as well as a few additional assays not tested in the primary screen, some selected negative inactives, and several cases re-run in the concentration series for confirmatory purposes.

Structure (SMILES)	outcome
Cc1cccc(N)c1	inactive
CCCN(CCC)c1c([N+](=O)[O-])cc(C(C)C)cc1[N+](=O)[O-]	inactive
O=c1ssc(Cl)c1Cl	inactive
CCCCN(CCCC)SN(C)C(=O)Oc1cccc2c1OC(C)(C)C2	inactive
ClC1=C(Cl)C2(Cl)C3C(Cl)C(Cl)CC3C1(Cl)C2(Cl)Cl (stereo not drawn)	inactive

The compounds below were run against sheep Cyclooxygenase-2 (Cox2), PTGS2 (gene 443460) (UniProt P79208) (assay: NVS_ENZ_oCOX2: NovaScreen (NVS) Enzymatic Assay for sheep Cyclooxygenase-2 (Cox2) (AID 2283231)).
Chain of sheep Cyclooxygenase-2 (Cox2), PTGS2 (gene 443460) (P79208 whole entry, looked up): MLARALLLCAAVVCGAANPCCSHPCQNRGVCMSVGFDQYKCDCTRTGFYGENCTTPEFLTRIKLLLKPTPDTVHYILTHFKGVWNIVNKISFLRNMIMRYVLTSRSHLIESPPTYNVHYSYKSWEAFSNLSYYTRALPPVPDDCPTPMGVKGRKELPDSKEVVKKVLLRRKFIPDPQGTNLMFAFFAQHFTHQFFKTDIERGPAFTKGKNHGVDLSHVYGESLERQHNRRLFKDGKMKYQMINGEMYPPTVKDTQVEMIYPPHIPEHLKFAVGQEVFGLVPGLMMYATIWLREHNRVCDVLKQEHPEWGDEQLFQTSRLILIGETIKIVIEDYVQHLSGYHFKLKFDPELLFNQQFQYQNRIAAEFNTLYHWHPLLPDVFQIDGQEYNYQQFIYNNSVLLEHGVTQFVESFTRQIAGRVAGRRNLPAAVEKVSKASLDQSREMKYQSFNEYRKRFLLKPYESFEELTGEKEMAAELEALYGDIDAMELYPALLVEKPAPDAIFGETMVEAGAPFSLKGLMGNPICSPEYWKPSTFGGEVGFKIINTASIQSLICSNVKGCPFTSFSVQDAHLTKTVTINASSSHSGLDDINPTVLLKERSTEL
Description: NVS_ENZ_oCOX2 is a biochemical, single-readout assay that uses extracted gene-proteins from Ovine placenta in a tissue-based cell-free assay. Measurements were taken 0.66 hour after chemical dosing in a 96-well plate.NVS_ENZ_oCOX2 is one of one assay component(s) measured or calculated from the NVS_ENZ_oCOX2 assay. It is designed to make measurements of enzyme activity, a form of enzyme reporter, as detected with absorbance signals by Colorimetric technology.Data from the assay component NVS_ENZ_oCOX2 was analyzed into 1 assay endpoint. This assay endpoint, NVS_ENZ_oCOX2, was analyzed in the positive analysis fitting direction relative to DMSO as the negative control and baseline of activity. Using a type of enzyme reporter, loss-of-signal activity can be used to understand changes in the enzymatic activity as they relate to the gene PTGS2. Furthermore, this assay endpoint can be referred to as a primary readout, because this assay has produced multiple assay endpoints where this one serves a enzymatic activity function. To generalize the intended target to other relatable targets, this assay endpoint is annotated to the oxidoreductase intended target family, where the subfamily is cyclooxygenase.
as §1

Structure (SMILES)	AC50	outcome
CC1(C)CN=C(NN=C(/C=C/c2ccc(C(F)(F)F)cc2)/C=C/c2ccc(C(F)(F)F)cc2)NC1	17.4 µM (active)	
O=[N+]([O-])c1ccc(Cl)c(Cl)c1	18.5 µM (active)	
Nc1ccc2ccccc2c1	7.93 µM (active)	
c1ccc(OP(Oc2ccccc2)Oc2ccccc2)cc1		inactive

What follows are compounds tested against rat Catechol-O-Methyl Transferase (COMT), Comt (gene 24267) (UniProt P22734) (assay: NVS_ENZ_rCOMT: NovaScreen (NVS) Enzymatic Assay for rat Catechol-O-Methyl Transferase (COMT) (AID 2283235)).
Chain of rat Catechol-O-Methyl Transferase (COMT), Comt (gene 24267) (P22734 whole entry, looked up): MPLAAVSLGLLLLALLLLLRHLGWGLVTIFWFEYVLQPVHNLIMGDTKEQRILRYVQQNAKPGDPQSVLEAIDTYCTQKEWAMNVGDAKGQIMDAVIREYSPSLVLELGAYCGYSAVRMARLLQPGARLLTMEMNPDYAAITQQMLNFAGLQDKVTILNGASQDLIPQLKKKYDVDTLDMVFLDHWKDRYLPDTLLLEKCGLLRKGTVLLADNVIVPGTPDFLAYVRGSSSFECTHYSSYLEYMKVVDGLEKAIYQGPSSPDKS
Method in brief: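 Rat dorsal striatum extract served as COMT source; product quantified by HPLC/spectrophotometry, read at 0 h after dosing. Primary single-concentration screen at 25 uM, followed by concentration series to a 50 uM maximum.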

Structure (SMILES)	outcome
CC(Cc1ccc(OCC(=O)O)cc1)NCC(O)c1csc(C(F)(F)F)n1 (stereo not drawn)	inactive
CCCCc1ccccc1	inactive
CSC(C)(C)C=NO	inactive

What follows are compounds tested against rat Constitutive Nitric Oxide Synthase (CNOS), Nos1 (gene 24598) (UniProt P29476) (assay: NVS_ENZ_rCNOS: NovaScreen (NVS) Enzymatic Assay for rat Constitutive Nitric Oxide Synthase (CNOS) (AID 2283236)).
Chain of rat Constitutive Nitric Oxide Synthase (CNOS), Nos1 (gene 24598) (P29476 whole entry, looked up): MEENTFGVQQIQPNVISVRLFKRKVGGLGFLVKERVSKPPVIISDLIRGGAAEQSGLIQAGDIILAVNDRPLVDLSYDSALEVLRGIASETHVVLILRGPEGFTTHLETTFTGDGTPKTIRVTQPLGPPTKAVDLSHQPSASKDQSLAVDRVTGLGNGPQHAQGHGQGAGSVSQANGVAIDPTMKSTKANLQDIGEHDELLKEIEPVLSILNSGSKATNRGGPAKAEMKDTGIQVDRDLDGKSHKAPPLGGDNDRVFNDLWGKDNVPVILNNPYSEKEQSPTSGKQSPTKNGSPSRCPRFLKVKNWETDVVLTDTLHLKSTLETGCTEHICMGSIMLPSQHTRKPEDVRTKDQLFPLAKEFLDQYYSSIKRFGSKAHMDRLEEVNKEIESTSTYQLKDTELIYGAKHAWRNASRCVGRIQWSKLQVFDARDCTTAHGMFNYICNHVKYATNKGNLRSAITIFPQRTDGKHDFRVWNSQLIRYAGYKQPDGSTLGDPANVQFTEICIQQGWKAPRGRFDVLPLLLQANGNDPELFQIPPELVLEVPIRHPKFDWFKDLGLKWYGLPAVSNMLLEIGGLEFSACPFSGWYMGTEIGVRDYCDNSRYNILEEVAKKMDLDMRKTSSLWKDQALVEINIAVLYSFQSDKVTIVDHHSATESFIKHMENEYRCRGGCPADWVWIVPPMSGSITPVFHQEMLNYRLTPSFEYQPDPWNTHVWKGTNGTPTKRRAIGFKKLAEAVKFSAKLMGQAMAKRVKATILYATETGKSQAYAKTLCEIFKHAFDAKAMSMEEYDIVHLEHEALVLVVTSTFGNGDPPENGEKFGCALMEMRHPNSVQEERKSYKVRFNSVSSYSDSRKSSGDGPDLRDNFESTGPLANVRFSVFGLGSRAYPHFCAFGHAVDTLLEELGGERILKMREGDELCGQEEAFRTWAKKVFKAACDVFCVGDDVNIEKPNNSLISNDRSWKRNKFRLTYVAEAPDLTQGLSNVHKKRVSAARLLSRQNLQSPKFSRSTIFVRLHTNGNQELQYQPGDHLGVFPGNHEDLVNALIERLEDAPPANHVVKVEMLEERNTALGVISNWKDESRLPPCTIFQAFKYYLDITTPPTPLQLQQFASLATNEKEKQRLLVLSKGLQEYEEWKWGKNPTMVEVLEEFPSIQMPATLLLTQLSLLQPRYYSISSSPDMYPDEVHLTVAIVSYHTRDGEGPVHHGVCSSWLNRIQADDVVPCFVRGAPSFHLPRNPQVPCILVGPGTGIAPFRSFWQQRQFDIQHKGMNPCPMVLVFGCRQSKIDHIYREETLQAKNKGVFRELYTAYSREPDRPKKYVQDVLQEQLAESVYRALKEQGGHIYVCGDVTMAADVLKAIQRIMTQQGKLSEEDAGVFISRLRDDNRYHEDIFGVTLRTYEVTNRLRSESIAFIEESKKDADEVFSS
Method in brief: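 Single 25 uM duplicate screen, then concentration series to 50 uM for chemicals meeting threshold. Rat brain membrane-derived CNOS activity detected radiometrically by filtration and scintillation counting, 1 h after compound addition; DMSO as baseline.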

Structure (SMILES)	outcome	AC50
[N-]=[N+]=[N-]	inactive	
Cc1ccc(N)cc1N		6.59 µM (active)
ClC(Cl)(Cl)c1ccccc1	inactive	
